Test results published in PubChem BioAssay (NCATS).
Results filed as inconclusive are left out. Entries that show only a call come without a potency. Active and inactive are the calls of the source. The call rests on the fitted dose curve; in most records, active means well fitted cell-killing curve with a large enough effect; inconclusive means small, poorly fitted or top-dose-only effect; inactive means no such curve, though single readings can be large or run the other way.

experiment: qHTS of pediatric cancer cell lines to identify multiple opportunities for drug repurposing: Primary screen for Rh30 cells (AID 1347107); settings: Rh30 rhabdomyosarcoma viability, CellTiter-Glo luminescence, 48 h; series mostly up to 46 µM; further: nearly all actives have a fitted effect of over 75% in size
From the text: Drug repurposing or repositioning has been offered as a strategy for drug development in oncology programs. This approach has special potential for childhood cancers and other rare or orphan diseases, where the expected return on new drug development has been a disincentive to pharmaceuticals.
In this project we exploit the poly-pharmacology of drugs to discover new indications via phenotypic screening of a panel of 19 well-characterized cell lines derived from solid tumors seen in children and adolescents. The goal is to identify approved drugs with previously unrecognized anticancer properties that has the potential to reveal new mechanisms and biological processes involved in carcinogenesis or drug resistance. We employed a titration-based paradigm (quantitative high-throughput screening or qHTS), where all compounds were tested at multiple concentrations for their effect on cell viability. Concentration-response curves (CRCs) were derived directly from the primary screen, and both potency and efficacy values were used to identify compounds with robust bioactivity profiles. We screened the NIH Chemical Genomics Center (NCGC) Pharmaceutical Collection (NPC) and Mechanism Interrogation Plate (MIPE) small molecule collections of approved and investigational compounds against these cell lines; and measured metabolically active cells after 48 hours of compound treatment as a proxy for cell viability.
Assay Submitter: Nathalia J. Martinez, National Center for Advancing Translational Sciences, National Institutes of Health, Rockville, MD, USA; email: natalia.martinez@nih.gov
[1] Shen, M et al. Quantitative high-throughput phenotypic screening of pediatric cancer cell lines identifies multiple opportunities for drug repurposing. Oncotarget 2017 Dec 19;9(4):4758-4772. PMID 29435139.
The cells were obtained from University of North Carolina (UNC), Pediatric Preclinical Testing Program (PPT), and Coriell Institute (CI).
qHTS cell viability assay:
Cells were assayed in growth media at a density of 500-1,000 cells/well. Five microliters of cells were dispensed into 1,536-well, white, solid-bottom, TC-treated plates (Greiner Bio One) using a multidrop dispenser and incubated at 37 degrees C, 5% CO2, under a humidified atmosphere for 5 hours. Twenty-three nanoliters of compounds and controls (neutral control DMSO or positive control bortezomib at final concentration of 2.3 µM) were subsequently transferred by Kalypsys pintool. For primary screens, the MIPE collection was tested at 11-point dilutions (final concentrations range from 0.78 nM to 46 µM) and the NPC collection at 8-point dilutions (final concentrations range from 0.59 nM to 46 µM). Compounds tested in follow-up screens were assayed at 11-point dilutions. Cells were incubated for 48 hours, followed by addition of 3 µL of CellTiter-Glo (Promega). After a 15 min incubation at room temperature, samples were analyzed for luminescence intensity using a ViewLux High-throughput CCD imager equipped with clear filters.
Potency means the concentration at half of the fitted maximal effect.

| Compound | Potency |
| --- | --- |
| CNC(=O)c1ccc2cc(C3(O)CCn4cncc43)ccc2c1 (stereo not given) | inactive |
| COc1cc2ncnc(Nc3ccc(F)c(Cl)c3)c2cc1OCCCN1CCOCC1 | inactive |
| C[C@@H]1CCN(C(=O)CC#N)C[C@H]1N(C)c1ncnc2[nH]ccc12 | inactive |
| CCNc1cc(NC2CCC(O)CC2)nc(Nc2ccc3c(ccn3Cc3ccccc3)c2)n1 (stereo not given) | inactive |
| Cc1ccn(-c2ccc(-c3ncco3)cc2)c(=O)c1-c1ccc2nc(N)ncc2c1 | inactive |
| CC(C)C(=O)Oc1ccc(CO)cc1[C@H](CCN(C(C)C)C(C)C)c1ccccc1 | inactive |
| COCCCCC(=NOCCN)c1ccc(C(F)(F)F)cc1 | 23.5 µM (active) |
| Cc1nnc(C(C)C)n1C1C[C@H]2CC[C@@H](C1)N2CC[C@H](NC(=O)C1CCC(F)(F)CC1)c1ccccc1 (stereo not given in full) | inactive |
| CCOc1ccc(Nc2nc(-c3c(C)nc4ccccn34)cs2)cc1 | inactive |
| CC(C)(C)OC(=O)N[C@H]1CCCCCC=C[C@@H]2C[C@@]2(C(=O)NS(=O)(=O)C2CC2)NC(=O)[C@@H]2C[C@@H](OC(=O)N3Cc4cccc(F)c4C3)CN2C1=O | inactive |
| CN1[C@@H]2CCC[C@@H]1CC(NC(=O)c1nn(C)c3ccccc13)C2 (stereo not given in full) | inactive |
| Cn1c(N2CCCCS2(=O)=O)nc(C(=O)NCc2ccc(F)cc2)c(O)c1=O | inactive |
| NC1=N[C@@]2(c3cc(NC(=O)c4ccc(F)cn4)ccc3F)COC[C@@H]2CS1 | inactive |
| COC1CCC(N(C(=O)C2CCC(C)CC2)c2cc(C3=CCCCC3)sc2C(=O)O)CC1 (stereo not given) | inactive |
| CC(=O)N[C@@H](CS)C(=O)O | inactive |
| Cc1ccc(C(C)(O)c2nc3ccccc3s2)c(C)c1 (stereo not given) | inactive |
| O=C(O)c1ccc(-c2c[nH]c3ncc(-c4ccccc4)cc23)cc1C1CCCC1 | inactive |
| CC=CCC=CCCC(=O)[C@H]1O[C@@H]1C(N)=O | inactive |
| CC[C@]1(O)C[C@@H]2CN(CCc3c([nH]c4ccccc34)[C@@](C(=O)OC)(c3cc4c(cc3OC)N(C=O)[C@@H]3C45CCN4CC=C[C@](CC)([C@H]45)[C@@H](OC(C)=O)[C@]3(O)C(=O)OC)C2)C1 (stereo not given in full) | inactive |
| O=C(O)C(O)Cc1ccc(O)c(O)c1 (stereo not given) | inactive |

| Compound | Potency |
| --- | --- |
| Oc1ccc(C2=Cc3ccc(O)cc3OC2)cc1 | 11.8 µM (active) |
| O=c1cc(CN2CCOCC2)occ1OCCCCCSc1ccnc2cc(C(F)(F)F)ccc12 | inactive |
| CN1C[C@H]2c3ccccc3Oc3ccc(Cl)cc3[C@@H]2C1 | inactive |
| Clc1ccc(C(c2ccc(Cl)cc2)n2cc[n+](CC(OCc3ccc(Cl)cc3Cl)c3ccc(Cl)cc3Cl)c2)cc1 (stereo not given) | 18.7 µM (active) |
| O=c1cc(-c2ccccc2)oc2cc(O)cc(O)c12 | inactive |
| COc1ccc2cc(-c3nc(-c4ccc(S(C)=O)cc4)[nH]c3-c3ccncc3)ccc2c1 (stereo not given) | inactive |
| CC(=O)Nc1ccc([C@H](C)C(=O)Nc2ncc(C(C)C)s2)cc1 | inactive |
| CC1(C)CCC[C@@]2(C)[C@@H]1CC[C@@]1(C)OC(=O)C[C@H]21 | inactive |
| NC[C@@H]1O[C@@H](O[C@H]2[C@@H](O)[C@H](O[C@@H]3[C@@H](O)[C@@H](N)C[C@H](N)[C@H]3O[C@H]3O[C@H](CN)[C@@H](O)[C@@H](O)[C@H]3N)O[C@H]2CO)[C@H](N)[C@@H](O)[C@@H]1O | inactive |
| Cc1ccc(C(=O)Nc2cccc(C(F)(F)F)c2)cc1Nc1nc(-c2cccnc2)nc2c1cnn2C | 18.7 µM (active) |
| c1cc(-c2sc(-c3ccncc3)c(-c3ccncc3)c2-c2ccncc2)ccn1 | inactive |
| COc1ccc(-c2coc3cc(O)cc(O)c3c2=O)cc1 | inactive |
| CCCCCCCCCCCC1=C(O)C(=O)C=C(O)C1=O | inactive |
| O=c1c(-c2ccc(O)cc2)coc2cc(O[C@@H]3O[C@H](CO)[C@H](O)[C@H](O)[C@H]3O)ccc12 | inactive |
| CCC(CC)[C@H](NC(C)=O)[C@@H]1[C@H](O)[C@@H](C(=O)O)C[C@@H]1N=C(N)N | inactive |
| COc1ccc(-c2coc3cc(O)ccc3c2=O)cc1 | inactive |
| CC(C)OC(=O)C(C)(C)Oc1ccc(C(=O)c2ccc(Cl)cc2)cc1 | inactive |
| CC1(C)CCC2=C(O1)c1ccccc1C(=O)C2=O | 23.5 µM (active) |
| N#Cc1ccc(NC(=O)Nc2ccccc2Br)c2n[nH]nc12 | inactive |
| C[C@H](NC(=O)c1sccc1OCc1ccc(Cl)cc1)c1ccccc1 | 18.7 µM (active) |
